LmPK inhibitor: inhibitors of Leishmania mexicana pyruvate kinase; purified LmPK, Kinase-Glo ATP luminescence, 1 h; Potency, µM (doses to about 57.5 µM), for the others: at the top dose activity change, negative = inhibition, hits mostly inhibitors; hit rate 0.37% among 290,000; AID 1721; note: potency is the fitted concentration of half-maximal effect; % is set by controls: 0 for no effect and ±100 for the full control effect
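ATP generated from ADP (0.1 mM) and PEP (0.5 mM) by 0.1 nM LmPK over 1 h at room temperature (pH 7.2 imidazole buffer) was detected by coupled luciferase luminescence. Values were normalized to uninhibited and no-enzyme wells.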
Shiga inhibitor: inhibitors of Shiga toxin in Vero cells; Vero cells, Shiga toxin protein synthesis inhibition reporter; inhibition, % at 38.7 µM; hit rate 9.2% among 290,000; in the data active = inhibition mostly above about 28%, no sharp cut-off; inactive = mostly below about 43%; note: 0% is about no effect
Cycloheximide cs: affects cycloheximide protein synthesis inhibition readout, counter-screen; cell reporter, cycloheximide protein synthesis inhibition counterscreen; max response, %; hit rate 12% among 300,000; AID 2314; in the data active = max response mostly above about 13%, no sharp cut-off; inactive = mostly below about 14%; note: read at 38.3 µM for the half of the compounds with a filed dose; 0% is about no effect
TbPYK inhibitor: blocks Trypanosoma brucei pyruvate kinase | Q57TT1 | TbPYK enzyme, Kinase-Glo Plus ATP luminescence, 45 min | Potency, µM (top dose mostly 76.8 µM), for inactives: top-dose activity, negative = inhibition, hits mostly inhibitors | hit rate 0.12% among 410,000; note: potency is the fitted concentration of half-maximal effect; % is set by controls: 0 for no effect and ±100 for the full control effect; nearly all actives have a fitted effect of over 50% in size
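TbPYK + substrate in 50 mM TEA pH 7.2, 100 mM KCl, 10 mM MgCl2, 0.05% BSA, 0.01% Tween-20; cpd pinned; ADP 130 uM final; 45 min RT; Kinase-Glo Plus 10 min; luminescence endpoint.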
Sm TGR inh: S. mansoni TGR enzyme inhibition; purified TGR, DTNB reduction, TNB absorbance 405 nm; Q962Y6; Potency, µM (series often up to 114 µM), without a hit: at the highest dose activity change, negative = inhibition, most hits filed as inhibitors; hit rate 3% among 360,000; note: potency is the fitted concentration of half-maximal effect; % is set by controls: 0 for no effect and ±100 for the full control effect; nearly all actives have a fitted effect of over 60% in size
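TGR 20 nM + NADPH 100 uM (dispensed conc.), cpd preinc 15 min RT; start with NADPH (500 uM addition) then DTNB (15 mM addition). Kinetic TNB absorbance, 405 nm filter. Four-parameter Hill fit across titration.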
Giardia FBPA inh: Giardia lamblia aldolase inhibition | A8B2U2 | purified Giardia FBPA | Potency, µM (top dose mostly 59.6 µM), for the others: at the highest dose activity, negative = inhibition, most hits filed as inhibitors | hit rate 0.71% among 290,000 | AID 2451; note: potency is the fitted concentration of half-maximal effect; % is set by controls: 0 for no effect and ±100 for the full control effect; nearly all actives have a fitted effect of over 55% in size
Target sequence (A8B2U2 whole entry, looked up): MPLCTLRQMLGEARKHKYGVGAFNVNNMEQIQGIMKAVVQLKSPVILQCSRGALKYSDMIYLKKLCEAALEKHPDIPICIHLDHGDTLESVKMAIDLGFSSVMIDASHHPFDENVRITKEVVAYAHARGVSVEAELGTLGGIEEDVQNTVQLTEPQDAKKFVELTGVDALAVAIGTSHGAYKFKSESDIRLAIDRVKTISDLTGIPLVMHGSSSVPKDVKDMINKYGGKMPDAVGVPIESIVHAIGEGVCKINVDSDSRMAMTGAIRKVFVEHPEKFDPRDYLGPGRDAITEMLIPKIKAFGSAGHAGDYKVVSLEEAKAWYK
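40 nM FBPA preincubated 10 min at RT with compound (up to 57.5 uM final), then substrate plus GAPDH/TPI/NAD/arsenate coupling and diaphorase/resazurin added. Fluorescence read after 20 min at RT, 525/598 nm.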
* hit, by the source's call; ? = inconclusive; nt = no result shown. The entries come from a sample that favours hits as a whole. Unless noted, calls come from the whole dose curve; as a rule, active = well fitted curve in the direction sought with a large enough effect; inconclusive = small, poorly fitted or top-dose-only effect, or another doubt; inactive = no such curve, though single readings can be large; an effect the other way counts as inactive or inconclusive.

SMILES | LmPK inhibitor | Shiga inhibitor | Cycloheximide cs | TbPYK inhibitor | Sm TGR inh | Giardia FBPA inh
COc1cccc(-c2cc(C(=O)Nc3nc4ccccc4s3)c3ccccc3n2)c1 | 0.2% | 42.3 | 24.1 | 2.9% | -21.5% | 1.5%
O=C(NC1CCSc2ccccc21)c1ccccc1Cl (stereo not given) | -2.1% | 37.4* | 39.1* | -11.7% | -1.6% | nt
Cc1cccc(-c2noc(-c3ccno3)n2)c1 | -5.1% | 91.1* | 40.3* | 5.5% | 4.3% | 0.4%
O=C(NCc1ccccc1Cl)c1ccc2ccccc2n1 | 7.6% | 86.3* | 52.1* | 1.1% | -3.4% | -1.7%
COC(=O)/C=C/c1ccccc1S(=O)(=O)N(Cc1ccccc1)Cc1ccco1 | -27.1% | 25.3 | 12.8 | -14.9% | 17.8µM* | -7.3%
O=S(=O)(Nc1ccc(-c2ccc(N3CCCC3)nn2)cc1)c1cc(F)ccc1F | nt | nt | nt | 1.1% | -6.0% | nt
CCOc1ccc(C2C(C(=O)c3cccs3)=C(O)C(=O)N2Cc2cccnc2)cc1OC (stereo not given) | 6.1% | 59.8* | 34.1* | -9.7% | 0.0% | -16.6%
Cc1ccccc1NC(=O)CN(C)S(=O)(=O)c1cccc2nsnc12 | nt | nt | nt | 1.3% | 5.8% | nt
COc1cccc(-c2cn3c(n2)sc2cc(C(=O)NC4CCCCCC4)ccc23)c1 | nt | nt | nt | -3.1% | -3.8% | nt
Cc1cc(C(=O)Nc2cccc(O)c2)co1 | -16.7% | 73.7 | 32.5* | -3.5% | -3.1% | -6.6%
COc1ccc(C2CC(c3c(-c4ccccc4)c4cc(Cl)ccc4[nH]c3=O)=NN2S(C)(=O)=O)cc1 (stereo not given) | 2.1% | -19.7 | -4.2 | 3.1% | -6.8% | 3.2%
Cc1ccc(C(C)C)c(OCC(=O)Nc2ccc(S(=O)(=O)Nc3onc(C)c3C)cc2)c1 | nt | nt | nt | -11.1% | -3.7% | nt
CCCC(=O)Nc1cc(C)c(NC(=O)c2ccco2)cn1 | -0.3% | nt | 9.0 | 8.0% | -23.3% | 0.3%
CC(=O)n1nc(-c2ccc(Cl)cc2)nc1NCc1ccco1 | 8.8% | 49.8* | 31.2* | -3.5% | -2.5% | -0.6%
Cc1cc(C)nc(SCC(=O)N2CCc3ccccc32)n1 | nt | nt | nt | 2.7% | nt | nt
C=CC(=O)Nc1ccc(N(C)c2ccnc(Nc3ccc(N4CCN(C)CC4)cc3)n2)cc1 | nt | nt | nt | -10.5% | nt | nt
COCCn1c(SCC(=O)c2ccc(F)cc2)nc2cc(C(=O)NC3CCCC3)ccc2c1=O | nt | nt | nt | -6.2% | 2.7% | nt
C/C(=N\NC(=O)c1ccc(Br)o1)c1cc2c(cc1NC(=O)CCC(=O)O)OCO2 | -8.2% | 34.4* | 18.8* | -11.7% | 2.1% | nt
CCC1CC=CC2C1C(=O)N(Cc1ccccc1)C2c1cccc([N+](=O)[O-])c1 (stereo not given) | nt | 36.7 | 37.5 | nt | nt | -17.2%
COc1cccc(NC(=O)Cn2cnc3c(nc4n3CCCCC4)c2=O)c1 | nt | nt | nt | 0.3% | 5.5% | nt
Cc1c(/C=N/Nc2ccc(F)cc2)c(O)n(C)c(=O)c1C#N | 16.6% | -5.8 | 2.0 | -1.3% | 25.1µM* | ?
CCc1nnc2c3ccccc3nc(Nc3ccccc3OC)n12 | nt | nt | nt | -0.6% | 6.1% | nt
CCc1nnc(NC(=O)c2ccc(N3C(=O)CCC3=O)cc2)s1 | 4.1% | 34.5 | 16.3* | -1.2% | 6.3% | 1.3%
CCC(=O)Nc1ccc(C(=O)n2ccc(C)n2)cc1 | -3.3% | 14.5 | 7.1 | 1.2% | 22.9% | -3.4%
Cc1c(N2CCCCC2)[nH]c2ccccc12 | nt | nt | nt | -0.9% | nt | nt
SMILES | LmPK inhibitor | Shiga inhibitor | Cycloheximide cs | TbPYK inhibitor | Sm TGR inh | Giardia FBPA inh
CCc1ccc(CCC(=O)Nc2nc(CC(C)=O)ns2)o1 | 3.0% | -3.6 | -1.0 | -1.7% | 39.8µM* | -10.5%
Cc1nn2c(=O)cc(COC(=O)c3cccc(NC(=O)COc4ccccc4C)c3)nc2s1 | nt | nt | nt | -4.4% | -10.5% | nt
CN(Cc1ccc2nonc2c1)Cc1nc(CC2CC2)no1 | -3.0% | 3.2 | -1.5 | 0.2% | -14.9% | 0.9%
N#C/C(=C\C=C\c1ccccc1)C(=O)N1CCCC1 | 4.6% | 70.4* | 21.7* | -3.8% | -13.8% | -6.1%
C[C@H](NC(=O)[C@@H]1Cc2ccccc2CN1)C(=O)Nc1ccc2c(c1)OCCO2 | 6.8% | 51.0* | 36.2* | 1.8% | -8.1% | nt
CCOc1ccccc1Nc1ncnc2c1cnn2-c1ccccc1 | 5.5% | -2.9 | 8.9 | 0.0% | 8.5% | -0.5%
O=C(COc1ccc(F)cc1)Nc1ccccc1N1CCOCC1 | nt | nt | nt | 0.4% | 6.8% | nt
Cn1c(NC(=O)/C=C/c2ccccc2)cc(=O)n(C)c1=O | 5.1% | 31.0 | 33.7* | -4.6% | 2.9% | 3.0%
COc1ccccc1C(=O)NNC(=O)c1ccc(C)cc1 | -1.5% | 31.8 | 20.4* | 1.6% | -1.9% | 3.4%
